Results filed as inconclusive are left out. Values without a mark were called inactive. The source made the active and inactive calls. The call rests on the fitted dose curve; in most records, active means well fitted inhibition curve with a large enough effect; inconclusive means small, poorly fitted or top-dose-only effect; inactive means flat fitted curve, though single readings scatter.
Target: Ubiquitin carboxyl-terminal hydrolase 1 (Homo sapiens) (UniProt O94782)
Assay: Inhibitors of USP1/UAF1: Pilot qHTS (AID 504865); further: nearly all actives have a fitted effect of over 35% in size;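 on activity change, negative = inhibition: rhodamine fluorescence freed from ubiquitin-rhodamine substrate followed over time; top concentration of the series differs between compounds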
Settings: purified USP1/UAF1, Ub-rhodamine cleavage fluorescence; series mostly up to 114 µM; activity change, negative = inhibition: at the top concentration
Text: Deubiquitinating enzymes (DUBs) are a class of enzymes that can cleave isopeptide bond formed between the C-terminal carboxylate of ubiquitin and a lysine side-chain amino group on the target protein. Among them, ubiquitin specific proteases (USPs) constitute the largest DUB family. Human USPs are emerging as promising targets for pharmacological intervention because of their connection to a number of human diseases, including prostate, colon and breast cancer (1, 2), pediatric acute lymphoblastic leukemia (3), and familial cylindromatosis (4). The advantage of inhibiting USPs lies in the potential specificity of therapeutic intervention that can lead to better efficacy and reduce nonspecific side effects.
In a collaboration between the University of Delaware and the NIH Chemical Genomics Center, a high-throughput screen assay was developed to screen for USP1/UAF1 inhibitors. This miniaturized assay has a fluorescent read-out and is used to screen the NIH Molecular Libraries Small Molecule Repository (MLSMR) in order to identify a small molecule that inhibits USP1.
NIH Chemical Genomics Center [NCGC]
NIH Molecular Libraries Probe Centers Network [MLPCN]
Assay Submitter (PI): Zhihao Zhuang, University of Delaware
1. Priolo, C., et al. (2006) The isopeptidase USP2a protects human prostate cancer from apoptosis. Cancer Res 66, 8625-8632
2. Popov, N., et al. (2007) The ubiquitin-specific protease USP28 is required for MYC stability. Nat Cell Biol 9, 765-774
3. De Pitta, C., et al. (2005) A leukemia-enriched cDNA microarray platform identifies new transcripts with relevance to the biology of pediatric acute lymphoblastic leukemia. Haematologica 90, 890-898
4. Kovalenko, A., et al. (2003) The tumour suppressor CYLD negatively regulates NF-kappaB signalling by deubiquitination. Nature 424, 801-805
3 microliters of reagents (buffer in columns 3 and 4 as negative control and 1nM USP1/UAF1 complex in columns 1, 2, and 5-48) are dispensed into Greiner black solid bottom 1536-well assay plates. Compounds are then transferred via Kalypsys pin tool equipped with 1536-pin array (10nl slotted pins, V&P Scientific, San Diego, CA). Following an incubation step of 15 min at room temperature, 1ul of Ub-Rho substrate (150nM final concentration) is added to initiate the reaction. The plates are immediately centrifuged at 1000 rpm for 15 seconds, and subsequently transferred to a ViewLux high-throughput CCD imager (PerkinElmer) wherein kinetic measurements of fluorescence are acquired using 480 nm excitation/540 nm emission filter set (6 reads every 60 seconds, see Table 1). All reagents are diluted in an assay buffer consisting of 50mM HEPES (pH 7.8), 0.5mM EDTA, 0.1 mg/ml BSA, 1mM TCEP, and 0.01% Tween-20.
On the % scale 0 is the no-effect control and ±100 the full control effect; potency means the concentration at half of the fitted maximal effect.

Ubiquitin carboxyl-terminal hydrolase 1 (Homo sapiens), sequence (O94782 whole entry, looked up): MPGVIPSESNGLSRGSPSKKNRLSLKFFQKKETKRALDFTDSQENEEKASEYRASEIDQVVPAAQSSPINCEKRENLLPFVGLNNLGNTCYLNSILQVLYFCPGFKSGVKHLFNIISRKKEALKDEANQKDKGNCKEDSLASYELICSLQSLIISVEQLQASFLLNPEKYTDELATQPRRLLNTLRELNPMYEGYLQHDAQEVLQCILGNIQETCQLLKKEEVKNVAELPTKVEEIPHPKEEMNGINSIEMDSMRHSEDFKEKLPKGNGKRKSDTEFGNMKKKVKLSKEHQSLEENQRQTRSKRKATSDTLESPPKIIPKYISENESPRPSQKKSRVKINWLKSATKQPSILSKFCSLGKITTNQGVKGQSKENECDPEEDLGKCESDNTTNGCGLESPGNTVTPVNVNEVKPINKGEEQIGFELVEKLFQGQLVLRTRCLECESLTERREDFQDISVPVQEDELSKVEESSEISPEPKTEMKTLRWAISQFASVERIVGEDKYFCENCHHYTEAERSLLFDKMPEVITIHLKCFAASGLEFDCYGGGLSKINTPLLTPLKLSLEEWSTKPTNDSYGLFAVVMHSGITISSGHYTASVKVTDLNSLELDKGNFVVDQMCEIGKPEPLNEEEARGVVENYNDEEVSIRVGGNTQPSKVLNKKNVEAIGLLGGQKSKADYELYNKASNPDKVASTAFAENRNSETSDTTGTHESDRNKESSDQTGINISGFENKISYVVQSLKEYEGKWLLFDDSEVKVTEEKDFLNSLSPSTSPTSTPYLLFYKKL

SMILES | Potency | activity change, negative = inhibition
O=C1CCC(c2ccc(-n3ccnc3)cc2)=NN1 | inactive | 
CCCCCCc1ccc(O)cc1O | 44.7 µM (active) | 
Cc1cc(N)c2cc(NC(=O)Nc3ccc4nc(C)cc(N)c4c3)ccc2n1 | 10 µM (active) | 
C[C@H]1[C@H](NC(=O)/C(=N/OC(C)(C)C(=O)O)c2csc(N)n2)C(=O)N1S(=O)(=O)O (stereo in doubt) |  | -1.01% [at 54.9 µM]
CC(C)(CO)[C@@H](O)C(=O)NCCCO | inactive | 
C[C@]12CC[C@@H]3c4ccc(O)cc4CC[C@H]3[C@@H]1CC[C@@H]2O | inactive | 
CCCCOc1cc(C(=O)NCCN(CC)CC)c2ccccc2n1 | inactive | 
CCCCCCCCCCOCC(O)CN (stereo not given) |  | -12.1%
CCC(C(=O)OCCN(CC)CC)c1ccccc1 (stereo not given) |  | 3.25%
CC(O)C(=O)O (stereo not given) |  | 4.19%
CCC(=O)c1c(O)cc(O)cc1O |  | -10.8%
CC[N+](CC)(CCNC(=O)C(=O)NCC[N+](CC)(CC)Cc1ccccc1Cl)Cc1ccccc1Cl | inactive | 
Cc1cc(O)c(C(C)C)cc1Cl |  | -5.49%
O=C(O)c1cc2cc(Cc3cccnc3)ccc2o1 | inactive | 
CCN(CC)C(=O)N1CCN(C)CC1 |  | -2.59% [at 54.9 µM]
C[C@@H]1C(=O)NC2=Nc3cccc(Cl)c3CN21 | inactive | 
CN(C)/N=N/c1nc[nH]c1C(N)=O | inactive | 
CCN1CCCC1=O |  | -6.7%
CC(C)COC(=O)OCN1C(=O)CN(CCN2CC(=O)N(COC(=O)OCC(C)C)C(=O)C2)CC1=O | inactive | 
CCCC1O[C@@H]2C[C@H]3[C@@H]4CCC5=CC(=O)C=C[C@]5(C)[C@H]4[C@@H](O)C[C@]3(C)[C@]2(C(=O)CO)O1 (stereo not given in full) |  | -3.17%

SMILES | Potency | activity change, negative = inhibition
CCN(CC)C(=O)/C(C#N)=C/c1cc(O)c(O)c([N+](=O)[O-])c1 |  | -1.91%
CCOC(=O)COc1ccc2c(C)c(CCN(CC)CC)c(=O)oc2c1Cl |  | 0.962%
CCCOC(C(=O)OC1CCN(C)CC1)(c1ccccc1)c1ccccc1 |  | -14.9%
CN(C)C(=S)SC(=S)N(C)C |  | -5.39%
O=C(N/N=C/c1ccccc1O)c1ccncc1 |  | -10.8%
NC(=O)C(=O)N/N=C/c1ccc([N+](=O)[O-])o1 |  | -1.33%
COC1=CC(=O)C[C@@H](C)[C@]12Oc1c(Cl)c(OC)cc(OC)c1C2=O | inactive | 
CC(=O)Nc1c(I)cc(I)c(C(=O)O)c1I |  | -10.8%
CCCn1c(=O)[nH]c(=O)c2[nH]cnc21 | inactive | 
Cc1c(C)n(CCN(C)C)c2ccc(C(=O)OCCN(C)C)cc12 |  | -10.6%
CC(C)(Oc1ccc(Cl)cc1)C(=O)O |  | -10.2%
OC(CCN1CCCCC1)(c1ccccc1)c1ccccc1 |  | -1.85%
Nc1nc2ncc(CNc3ccc(C(=O)N[C@@H](CCC(=O)O)C(=O)O)cc3)nc2c(=O)[nH]1 |  | -7.44%
CCCCN1CCCC1C(=O)Nc1c(C)cc(C)cc1C (stereo not given) |  | 1.06%
CNCCC=C1c2ccccc2CCc2ccccc21 | inactive | 
Oc1cc(O)c2c(c1)O[C@H](c1ccc(O)c(O)c1)[C@H](O)C2 | inactive | 
O=C(O)CNC(=O)c1ccccc1 |  | 1.97%
CC(=O)Oc1ccc(C(c2ccc(OC(C)=O)cc2)c2ccccn2)cc1 | inactive | 
C=C(CC)C(=O)c1ccc(OCC(=O)O)c(Cl)c1Cl | inactive | 
COc1cc(OC)cc(OC)c1 |  | -7.57%

From PubChem BioAssay (NCATS)
